Test results from PubChem BioAssay AID624139 (Broad Institute, 2012).
Out of some 17,000 compounds screened, about 220 (1.3%) were called active.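 How the source made its calls: active means spot fluorescence over background significantly raised, with a chance value under 7% in all four replicate spots of the compound; inactive means the rest.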 Many of the other results were omitted from the sample, so actives are more common in it than they were.

Each molecule was assayed against Nuclear factor NF-kappa-B p105 subunit (Homo sapiens) (UniProt P19838) (assay: small molecules binding NF-kappa-B p105/p50 – biochemical, small molecule microarray, anti-His fluorescence, primary screen (AID 624139);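 further: probe protein is his-tagged human p50 processed subunit at 1 µg/ml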).
Sequence of Nuclear factor NF-kappa-B p105 subunit (Homo sapiens) (P19838 1-433 limits assumed): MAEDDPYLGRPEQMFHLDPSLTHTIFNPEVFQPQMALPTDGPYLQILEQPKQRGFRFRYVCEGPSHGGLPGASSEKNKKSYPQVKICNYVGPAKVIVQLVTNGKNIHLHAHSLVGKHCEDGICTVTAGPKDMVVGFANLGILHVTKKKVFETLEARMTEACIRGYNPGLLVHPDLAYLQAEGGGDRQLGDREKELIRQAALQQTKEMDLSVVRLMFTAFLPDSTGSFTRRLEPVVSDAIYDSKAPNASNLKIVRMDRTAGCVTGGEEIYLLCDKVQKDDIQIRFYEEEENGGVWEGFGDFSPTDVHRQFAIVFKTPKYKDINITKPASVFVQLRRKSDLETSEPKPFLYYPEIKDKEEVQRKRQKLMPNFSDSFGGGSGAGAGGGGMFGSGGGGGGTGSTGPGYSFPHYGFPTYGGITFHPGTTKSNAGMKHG

Which outcome does the source give for O=C(CS(=O)(=O)c1ccccc1)Nc1ccc2c(c1)OCCO2 here?
The outcome was “inactive”.

For C[C@@H]1CN([C@H](C)CO)C(=O)CCCn2cc(nn2)CO[C@@H]1CN(C)Cc1ccc2cccnc2c1, which outcome is on record?
Its outcome is “inactive”.

With O=C(C1=C[C@H](c2coc3ccccc3c2=O)C[C@H](OCc2ccc(CO)cc2)O1)N1CCOCC1 as the molecule, how does the outcome read?
Its outcome is “inactive”.

With C[C@@H]1CN([C@@H](C)CO)C(=O)c2cc(NS(C)(=O)=O)ccc2O[C@@H](C)CCCCO[C@@H]1CN(C)S(=O)(=O)c1cn(C)cn1 as the molecule, how does the outcome read?
The outcome was “inactive”.

With C[C@H](CO)N1C[C@H](C)[C@@H](CN(C)Cc2ccc3c(c2)OCO3)Oc2ccc(NC(=O)Nc3ccc(F)cc3)cc2C1=O as the molecule, how does the outcome read?
The outcome was “inactive”.

With C[C@@H]1CCCCO[C@@H](CN(C)C(=O)Cc2ccccc2)[C@H](C)CN([C@@H](C)CO)C(=O)c2cc(NC(=O)Nc3ccc(F)cc3)ccc2O1 as the molecule, how does the outcome read?
Its outcome is “active”.

C[C@@H]1CN([C@H](C)CO)C(=O)Cc2cc(NS(=O)(=O)c3ccc(Cl)cc3)ccc2O[C@@H]1CN(C)S(=O)(=O)c1ccc(Cl)cc1 was tested. Which outcome did it give?
Its outcome is “inactive”.

How did the outcome turn out when C[C@@H]1CCCCO[C@@H](CN(C)Cc2ccc(Cl)c(Cl)c2)[C@@H](C)CN([C@@H](C)CO)C(=O)c2cc(NS(C)(=O)=O)ccc2O1 was run?
Its outcome is “inactive”.

C[C@@H]1CN([C@H](C)CO)C(=O)c2cc(NC(=O)CCCN(C)C)ccc2O[C@H]1CN(C)Cc1ccc(C(=O)O)cc1 was tested. Which outcome did it give?
The outcome was “inactive”.

With C#Cc1ccc([C@H]2C=C(C(=O)O)O[C@@H](OCC)[C@@H]2CCCO)cc1 as the molecule, how does the outcome read?
The outcome was “inactive”.

C[C@H]1CCCCO[C@@H](CN(C)Cc2ccc(C(=O)O)cc2)[C@@H](C)CN([C@@H](C)CO)C(=O)c2cc(NS(C)(=O)=O)ccc2O1 was tested. Which outcome did it give?
The outcome was “inactive”.

Which outcome does the source give for C[C@H](CO)N1C[C@H](C)[C@@H](CN(C)C)OCCCC[C@H](C)Oc2ccc(NC(=O)C3CCCCC3)cc2C1=O here?
Its outcome is “inactive”.

Which outcome does the source give for C[C@H]1CN([C@@H](C)CO)C(=O)CCCn2cc(nn2)CO[C@@H]1CN(C)S(=O)(=O)c1ccc(-n2cccn2)cc1 here?
Its outcome is “inactive”.

Which outcome does the source give for COc1ccc(S(=O)(=O)N(C)C[C@@H]2Oc3ccc(NC(=O)Cc4ccccc4)cc3CC(=O)N([C@@H](C)CO)C[C@H]2C)cc1 here?
The outcome was “inactive”.

For Cc1noc(C)c1S(=O)(=O)Nc1ccc2c(c1)CC(=O)N([C@H](C)CO)C[C@@H](C)[C@@H](CN(C)C)O2, which outcome is on record?
The outcome was “inactive”.

Which outcome does the source give for CC(C)NC(=O)Nc1cccc2c1O[C@H](CN(C)Cc1ccccc1)[C@H](C)CN([C@H](C)CO)C2=O here?
The outcome was “inactive”.

Which outcome does the source give for C[C@@H]1CN([C@H](C)CO)C(=O)Cc2cc(NC(=O)CCN3CCOCC3)ccc2O[C@H]1CN(C)Cc1ccncc1 here?
Its outcome is “inactive”.

How did the outcome turn out when COC(=O)C1=C[C@@H](O)[C@@H](O)[C@H](O[C@@H]2O[C@H](CO)[C@@H](O)[C@H](O)[C@H]2OC(=O)/C=C/c2ccccc2)C1 was run?
Its outcome is “inactive”.

For C=C1CCCC(C)(C(=O)OC)C1CC/C(C)=C/CCC1=CC(=O)OC1 (stereo not given), which outcome is on record?
Its outcome is “inactive”.

With CNC[C@@H]1Oc2c(NS(C)(=O)=O)cccc2C(=O)N([C@@H](C)CO)C[C@H]1C as the molecule, how does the outcome read?
The outcome was “inactive”.

For C[C@@H]1CCCCO[C@H](CN(C)C)[C@@H](C)CN([C@H](C)CO)C(=O)c2cc(N(C)C)ccc2O1, which outcome is on record?
Its outcome is “inactive”.

How did the outcome turn out when COc1ccc(S(=O)(=O)N(C)C[C@@H]2Oc3ccc(NS(=O)(=O)c4ccc(Cl)cc4)cc3C(=O)N([C@H](C)CO)C[C@H]2C)cc1 was run?
Its outcome is “inactive”.

How did the outcome turn out when COc1ccc(CN(C)C[C@H]2Oc3ccc(NC(=O)Cc4ccccc4)cc3CC(=O)N([C@@H](C)CO)C[C@@H]2C)cc1 was run?
Its outcome is “inactive”.

Cc1ccc(N(C(=O)COc2ccccc2[N+](=O)[O-])C2C=CS(=O)(=O)C2)cc1 (stereo not given) was tested. Which outcome did it give?
Its outcome is “inactive”.

Which outcome does the source give for COc1ccc(S(=O)(=O)Nc2cccc3c2O[C@@H](CN(C)S(=O)(=O)c2ccc(F)cc2)[C@H](C)CN([C@H](C)CO)C3=O)cc1 here?
Its outcome is “inactive”.

With Cc1ccc(N(C(C)C(=O)Nc2ccc(Br)cc2F)S(C)(=O)=O)cc1C (stereo not given) as the molecule, how does the outcome read?
Its outcome is “inactive”.

Which outcome does the source give for C[C@@H]1CN([C@H](C)CO)C(=O)Cc2cc(NC(=O)CCCN(C)C)ccc2O[C@@H]1CN(C)S(=O)(=O)c1cccs1 here?
Its outcome is “inactive”.

How did the outcome turn out when Cc1noc(C)c1S(=O)(=O)Nc1ccc2c(c1)C(=O)N([C@H](C)CO)C[C@H](C)[C@@H](CN(C)C(=O)CCC(F)(F)F)OCCCC[C@H](C)O2 was run?
Its outcome is “inactive”.

How did the outcome turn out when C[C@@H]1CN([C@H](C)CO)C(=O)Cc2cc(NC(=O)Cc3cn(C)c4ccccc34)ccc2O[C@@H]1CN(C)Cc1ccc(C(F)(F)F)cc1 was run?
Its outcome is “inactive”.

Which outcome does the source give for COc1ccc(C)cc1S(=O)(=O)N(C)CC(=O)Nc1ccccc1SC here?
The outcome was “inactive”.

For C[C@H](CO)N1C[C@H](C)[C@H](CN(C)C(=O)NC2CCCCC2)Oc2ccc(NC(=O)c3ccncc3)cc2CC1=O, which outcome is on record?
Its outcome is “inactive”.

For CCCN(C)C[C@@H]1Oc2ncc(C#Cc3ccccc3)cc2C(=O)N([C@H](C)CO)C[C@@H]1C, which outcome is on record?
Its outcome is “inactive”.

How did the outcome turn out when C[C@@H]1CN([C@@H](C)CO)C(=O)c2cc(NS(=O)(=O)c3cn(C)cn3)ccc2O[C@@H]1CN(C)C(=O)NC1CCCCC1 was run?
Its outcome is “inactive”.

For C[C@@H]1CCCCO[C@H](CN(C)C(=O)NC2CCCCC2)[C@H](C)CN([C@@H](C)CO)C(=O)c2cc(NC(=O)C3CCCCC3)ccc2O1, which outcome is on record?
Its outcome is “active”.

Which outcome does the source give for Cc1c(C(=O)NC(=S)NCc2cccnc2)oc2ccccc12 here?
The outcome was “inactive”.

With COC(=O)c1c(CC[C@@H](CO)NC(=O)Nc2ncn[nH]2)oc(C(=O)Cc2ccccc2)c1C(=O)OC as the molecule, how does the outcome read?
The outcome was “inactive”.

With C/C(=C/CC[C@@H](CO)[C@H]1CC[C@@]2(C)[C@@H]3CC[C@H]4C(C)(C)[C@@H](O[C@@H]5O[C@H](CO)[C@@H](O)[C@H](O)[C@H]5O)C[C@H](O)[C@@]45C[C@@]35CC[C@]12C)CO as the molecule, how does the outcome read?
Its outcome is “inactive”.

Which outcome does the source give for CC1(C)CC[C@@]2(C(=O)O)C(C1)C1=CCC3[C@@]4(C)CC[C@H](O)C(C)(C)C4CC[C@@]3(C)[C@]1(C)C[C@H]2O (stereo not given in full) here?
The outcome was “inactive”.

For C[C@@H]1CN([C@H](C)CO)C(=O)c2cccc(NC(=O)Nc3ccccc3)c2O[C@@H]1CN(C)C(=O)NC1CCCCC1, which outcome is on record?
Its outcome is “inactive”.

COc1cc(C)c(C(=O)Oc2cc(C)c(C(=O)Oc3cc(C)c(C(=O)NC(C)C(=O)O)c(O)c3)c(O[C@@H]3O[C@H](CO)[C@@H](O)[C@H](O)[C@H]3OC(C)=O)c2)c(OC)c1 (stereo not given in full) was tested. Which outcome did it give?
The outcome was “inactive”.

With C[C@@H]1CCCCO[C@H](CN(C)C)[C@H](C)CN([C@@H](C)CO)C(=O)c2cc(NC(=O)Cc3ccccc3)ccc2O1 as the molecule, how does the outcome read?
The outcome was “inactive”.

For C=C(CC/C=C(\C)C(=O)O)C1(O)CC=C(C)CC1 (stereo not given), which outcome is on record?
The outcome was “inactive”.

How did the outcome turn out when COC(=O)c1c(NC(=S)Nc2ccc(S(=O)(=O)NC34CC5CC(CC(C5)C3)C4)cc2)sc2c1CCC2 was run?
Its outcome is “inactive”.

Cc1sc2nc(SCC(=O)Nc3ccccc3C(F)(F)F)nc(N)c2c1C was tested. Which outcome did it give?
Its outcome is “inactive”.

How did the outcome turn out when CC(C)NC(=O)Nc1ccc2c(c1)C(=O)N([C@@H](C)CO)C[C@H](C)[C@@H](CN(C)C)O2 was run?
Its outcome is “inactive”.

Which outcome does the source give for Cc1noc(C)c1S(=O)(=O)Nc1ccc2c(c1)C(=O)N([C@H](C)CO)C[C@@H](C)[C@H](CN(C)C(=O)NC(C)C)OCCCC[C@@H](C)O2 here?
Its outcome is “inactive”.

How did the outcome turn out when C[C@@H]1CN([C@@H](C)CO)C(=O)CCCn2nncc2CO[C@H]1CN(C)Cc1ccc(C(F)(F)F)cc1 was run?
Its outcome is “inactive”.

With Cc1noc(C)c1S(=O)(=O)Nc1ccc2c(c1)C(=O)N([C@H](C)CO)C[C@H](C)[C@H](CN(C)C(=O)CCC(F)(F)F)OCCCC[C@H](C)O2 as the molecule, how does the outcome read?
Its outcome is “active”.

How did the outcome turn out when C[C@H](CO)N1C[C@H](C)[C@@H](CN(C)C)Oc2ccc(N(C)C)cc2C1=O was run?
The outcome was “inactive”.

C=CC[C@]1(C(=O)NCC(O)CO)N=C(c2ccc(OCCCO)cc2)O[C@H]1c1ccccc1 (stereo not given in full) was tested. Which outcome did it give?
Its outcome is “inactive”.
